From PubChem BioAssay AID1209 (Sanford-Burnham Center for Chemical Genomics, 2008)
Hit rate of the full screen: of about 190,000 compounds, about 810 (0.43%) were called active. Rule as the data show it: active = inhibition above about 50%; inactive = the rest. The sample as a whole holds a higher share of actives than the screen did.

Molecular target: Mannose-6-phosphate isomerase (Homo sapiens) (UniProt P34949)
Test: MPI enzyme activity inhibition – biochemical, fluorescence intensity, coupled assay, primary screen (AID 1209);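 also: plate controls were DMSO vehicle for no effect and wells lacking substrate for full effect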
Conditions: purified PMI enzyme, at 20 µM, active compounds read high

Mannose-6-phosphate isomerase (Homo sapiens), sequence (P34949 whole entry, looked up): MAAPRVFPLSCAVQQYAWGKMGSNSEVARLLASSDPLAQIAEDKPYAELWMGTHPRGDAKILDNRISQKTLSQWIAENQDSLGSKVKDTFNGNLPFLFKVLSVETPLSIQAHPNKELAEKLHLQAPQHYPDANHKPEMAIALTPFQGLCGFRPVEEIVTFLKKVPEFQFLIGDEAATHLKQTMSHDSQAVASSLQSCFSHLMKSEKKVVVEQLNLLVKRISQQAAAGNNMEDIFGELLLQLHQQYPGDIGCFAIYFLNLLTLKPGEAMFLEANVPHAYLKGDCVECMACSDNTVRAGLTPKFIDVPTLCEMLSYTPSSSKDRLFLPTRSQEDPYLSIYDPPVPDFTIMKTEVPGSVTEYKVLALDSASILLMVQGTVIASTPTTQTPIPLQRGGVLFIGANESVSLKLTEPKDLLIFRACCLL

inhibition, inactive:
COC(=O)CCCNc1ncccc1[N+](=O)[O-] -0.5%, COc1ccc(/C=N/Nc2cc(C)nc(N)n2)cc1 12.1%, Cc1sc(/N=C/c2c(O)ccc3ccccc23)c(C#N)c1C -6%, CC(C)(C)c1ccc(S(=O)(=O)O/N=C2/CCCCC2c2ccc([N+](=O)[O-])cc2[N+](=O)[O-])cc1 (configuration not stated) 7.7%, O=c1cc(-c2ccccc2)[nH]c2ccccc12 -3.1%, CCOC(=O)NC(=O)CSc1ccccn1 2.1%, Cc1ccc(NC(=O)C2=C(O)c3sccc3N(C)S2(=O)=O)cc1 1.9%, CN1CCN(C(=O)c2cc(-c3ccco3)on2)CC1 -0.9%, O=C(CN1C(=O)c2cccc3cccc(c23)C1=O)N1CCOCC1 24.7%, CCN1C(=O)c2cccc3c(S(=O)(=O)Nc4ccccc4)ccc1c23 -1%, Cc1cccc(CSC2=NCCN2C(=O)C2CC2)c1 5.8%, CCC1=C/C(=C/c2sc3ccccc3[n+]2CC)CC(C)(C)C1 -60.6%, Cc1cc(=O)[nH]c(Nc2cccc(C(F)(F)F)c2)n1 -10.3%, Cc1nn(-c2nc3ccccc3n2Cc2ccccc2)c2c1C(=O)CC(C)(C)C2 24.7%, COc1cc(/C=C2\CC/C(=C\c3cc(OC)c(OC)c(OC)c3)C2=O)cc(OC)c1OC 4.2%, Cc1noc(C(=O)Nc2c(C)n(C)n(-c3ccccc3)c2=O)c1Cl -5.9%, COc1ccc(C(=O)Nc2ccc3c(c2)nc(CN2CCCC2)n3C)cc1 9.7%, O=c1cc(-c2ccccc2Cl)oc2cccc(O)c12 -9.9%, C=CCn1c(SCc2c(F)cccc2Cl)nnc1-c1ccco1 -6.5%, CCOC(=O)N1CCN(CC(=O)Nc2cc(OCC)ccc2OCC)CC1 7%, O=C(CNC(=O)c1cccs1)NCC(=O)OCc1cccc(Cl)c1 4.5%, Cc1c(Br)c([N+](=O)[O-])nn1CC(=O)Nc1ccccn1 7.8%, CCSc1nnc(NC(=O)CC)s1 0%, COCCCNC(=O)CCC(=O)NNc1nc2ccccc2c2nc(C)nn12 -1.5%, COc1ccc(NS(=O)(=O)c2ccc(N3CCOCC3)c(NC(=O)c3ccc(F)cc3)c2)cc1 11.8%, COc1ccc(C2CC2/C(C)=N/OC(=O)c2cccs2)cc1 (configuration not stated) -5.4%, C(=N/n1c2ccccc2c2ccccc21)/c1ccco1 18.5%, CCN(CC1COc2ccccc2O1)C(=S)Nc1ccccc1 (configuration not stated) 11.9%, Oc1ccc(/C=N/n2c(-c3ccco3)csc2=Nc2cccnc2)c(O)c1 -1.6%, COc1ccnc(Oc2ccc(Cl)cc2)c1C#N -5.9%, Cc1cc(C)c2cc(CNC3CCCC3)c(Cl)nc2c1 8.6%, C/C(=C\C(=O)c1cccnc1)Nc1ccc(O)cc1 42.8%, COc1cc(C(=O)N/N=C(\C)c2ccc3c(c2)OCO3)cc(OC)c1OC 2.6%, Cc1cc(C)n(C(=O)c2c([N+](=O)[O-])c(C)nn2C)n1 1.5%, COC(=O)c1ccc(COC(=O)C23CC4CC(CC(O)(C4)C2)C3)o1 1.1%, Cc1cccc(NC(=O)c2ccccc2OCC(=O)N2CCOCC2)c1C 11.4%, CCCNC(=O)COC(=O)c1ccccc1OCC(=O)Nc1ccc(Br)cc1 -10.2%, N#Cc1ccc(OCC(=O)NCCc2ccc(S(N)(=O)=O)cc2)cc1 -7%, c1ccc(-c2nnc(CSc3nncs3)o2)cc1 16.2%, CCOc1ccc(NC(=S)Nc2cccnc2)cc1 27.8%, C=C(C)C1Cc2c(C)nn(-c3ccccn3)c2C1 (configuration not stated) -7.4%, COc1ccc(N2C(=S)NC(C)(C)CC2(C)c2ccc(OC(C)=O)cc2OC(C)=O)cc1 (configuration not stated) -2.5%, Cc1ccc(S(=O)(=O)CCNC(=O)Cc2ccc(Cl)cc2)cc1 3.4%, CN(Cc1ccno1)Cc1cn(C)nc1-c1ccc(Oc2ccccc2)cc1 26.3%, Cc1ccc2c(c1)sc(C)[n+]2CCCS(=O)(=O)[O-] 9.6%, NC(=O)c1c(-c2cccs2)csc1N 34.2%, Cc1cc(C)c(O)c(N)c1 33.4%, Cc1cccc(N=Cc2cc3c(cc2[N+](=O)[O-])OCO3)c1 49.7%, Cc1nccn1CC(=O)N/N=C/c1cccc(O)c1 7.9%, COc1ccc(C)cc1NC(=O)CSc1nnc(-c2ccco2)n1N 10.6%, Cc1csc(=Nc2c(C)n(C)n(-c3ccccc3)c2=O)n1-c1ccccc1 1.6%, CCS(=O)(=O)c1ccc2oc(Nc3ccc(C(C)(C)C)cc3)nc2c1 15.9%, COc1cc(NC(C(=O)Nc2cccc(C(C)=O)c2)c2ccccc2)cc(OC)c1OC (configuration not stated) 16.5%, O=C(NC1CCCC1)c1ccc(CS(=O)(=O)c2ccc(Br)cc2)o1 -7%, Cc1ccc(Nc2nc(=O)c3cccnc3s2)cc1 1.7%, COc1ccc2c(c1)-c1nc(NC(=O)c3ccco3)sc1CC2 23.9%, NS(=O)(=O)c1ccc(NCc2c(F)cccc2Cl)cc1 -1.9%, COc1ccc(F)cc1C(=O)C1CCCN(C(=O)C2=C(C)OCCO2)C1 (configuration not stated) 5.1%, O=C(CCc1ccc(S(=O)(=O)N2CCOCC2)cc1)N/N=C/c1cccc(O)c1 11.1%, Cc1ccc2cc(C(c3nnnn3C3CCCC3)N3CCOCC3)c(=O)[nH]c2c1C (configuration not stated) -2.5%, Cc1cc(C)n2nc(SCC(=O)c3cc(C)n(CC4CCCO4)c3C)nc2n1 (configuration not stated) -13.5%, Cc1c(Cc2ccccc2)c(=O)oc2c(CN(C)C)c(O)c(Cl)cc12 1.2%, COc1ccc(C2CC(c3ccccc3)=NN2C(=S)Nc2ccccc2)cc1 (configuration not stated) 9.4%, C/C(=N/NC(=O)c1ccncc1)c1c[nH]c2ccccc12 -0.2%, Brc1ccccc1-c1nnc2sc(-c3ccc4c(c3)OCCO4)nn12 22.5%, O=c1oc2ccccc2c(O)c1C=NCc1ccccn1 5.9%, CCOc1ccc(OCCn2c(=S)[nH]c3c(N)ncnc32)cc1 11%, COC(=O)c1ccc[n+](CC(=O)c2ccc(Br)cc2)c1 -34.8%, CN(C)CCC(=O)c1cccc(Br)c1 24%, CC(C)OCCCNC(=S)Nc1ccc2nc3n(c(=O)c2c1)CCCCC3 -2.7%, O=C(C[n+]1cccc(CO)c1)Nc1nc2ccccc2s1 -3.4%, CC(C)CCOc1ccc(C(=O)NCCC(=O)N2CCOCC2)cc1 8.3%, COc1ccc(Cl)cc1Nc1ncnc2sc(C)c(S(=O)(=O)N3CCC(C)CC3)c12 5.4%, COc1ccc2c(c1OC)C(=O)N(c1nccs1)C2 6.6%, Cc1cccc(/C(N)=N/OC(=O)c2ccc(Br)o2)c1 12.6%, CCn1c(SCc2nc3ccccc3[nH]2)nnc1-c1ccc(OC)cc1 6.6%, COc1cccc(C2C(C(=O)Nc3nc4ccccc4s3)=C(C)NC3=C2C(=O)CC(C)(C)C3)c1OC (configuration not stated) -10.5%

inhibition, active:
Oc1ccc(Cl)cc1C=Nc1ccc2c3c(cccc13)CC2 50.8%, COc1ccc(S(=O)(=O)NCC(=O)N(CC(=O)NC(C)(C)C)Cc2cccs2)cc1 110%, COC(=O)c1cc(=O)nc2sc(-c3ccc(F)cc3)nn12 72.4%, CCOC(=O)c1c(C)oc2c1c1c(c3ccccc32)OCN(Cc2cccnc2)C1 71.9%, Cc1noc(C)c1C(=O)OCC(=O)C12CC3CC(CC(C3)C1)C2 100%, COCCCN=C(c1ccco1)n1c(=S)nc(-c2ccco2)n(CCCOC)c1=S 52.4%, O=c1cc(-c2ccc(O)c(O)c2)oc2c(C3O[C@H](CO)[C@@H](O)[C@H](O)[C@H]3O)c(O)cc(O)c12 (some centres not stated) 51.9%, Clc1ccc(N=c2ssnc2Cl)cc1 78.7%, CCCCn1c(Cc2ccccc2)nnc1SCC(=O)Nc1cc(C)on1 50.8%, COc1ccc(-c2ccc(C(=O)O)o2)c([N+](=O)[O-])c1 73.7%, C[C@@H]1O[C@@H](Oc2c(-c3cc(O)c(O)c(O)c3)oc3cc(O)cc(O)c3c2=O)[C@H](O)[C@H](O)[C@H]1O 65.7%, O=[N+]([O-])c1ccc(Sc2n[nH]c(-c3ccncc3)n2)nc1 60.8%, O=C(O)c1ccc2c(c1)C(=O)N(c1cccc(-c3nc4ccccc4s3)c1)C2=O 102%, CCN(CC)c1ccc(NC(=O)c2ccccc2Br)cc1S(=O)(=O)Nc1ccccc1OC 63.9%, CCOC(=O)c1c(C)oc2c1c(C=NCc1ccccn1)c(O)c1ccccc12 62.5%, COCc1[nH]nc2c1C(c1cc(OC)c(O)c(OC)c1)C(C#N)=C(N)O2 (configuration not stated) 53.8%, N#Cc1c(NC(=O)Cn2nc(C(F)(F)F)c3c2CCCC3)sc2c1CCC2 56.8%, CCCN1CCCc2cc(CN)ccc21 50.7%, FC(F)(F)c1ccc2c(c1)n(Cc1ccccc1)c1[n+]2CCCCC1 63.9%, CCCC(=O)N1c2ccccc2C(=C2SC(C(=O)OC)=C(C(=O)OC)S2)C(=S)C1(C)C 62.1%
